Out of some 310,000 compounds screened, about 14,000 (4.5%) showed an effect of 50% or more. The effect is printed as a negative number. The entries come from a sample that favours strong results as a whole.
Biological target: human ether-à-go-go-related gene (hERG) potassium channel (human, UniProt Q12809)
Test: primary screen, population patch clamp on CHO cells stably expressing hERG; higher = less effect of the substance
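Note: peak tail current of the secondary pulse compared with the same well before compound.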

Chain of human ether-à-go-go-related gene (hERG) potassium channel (Q12809 whole entry, looked up): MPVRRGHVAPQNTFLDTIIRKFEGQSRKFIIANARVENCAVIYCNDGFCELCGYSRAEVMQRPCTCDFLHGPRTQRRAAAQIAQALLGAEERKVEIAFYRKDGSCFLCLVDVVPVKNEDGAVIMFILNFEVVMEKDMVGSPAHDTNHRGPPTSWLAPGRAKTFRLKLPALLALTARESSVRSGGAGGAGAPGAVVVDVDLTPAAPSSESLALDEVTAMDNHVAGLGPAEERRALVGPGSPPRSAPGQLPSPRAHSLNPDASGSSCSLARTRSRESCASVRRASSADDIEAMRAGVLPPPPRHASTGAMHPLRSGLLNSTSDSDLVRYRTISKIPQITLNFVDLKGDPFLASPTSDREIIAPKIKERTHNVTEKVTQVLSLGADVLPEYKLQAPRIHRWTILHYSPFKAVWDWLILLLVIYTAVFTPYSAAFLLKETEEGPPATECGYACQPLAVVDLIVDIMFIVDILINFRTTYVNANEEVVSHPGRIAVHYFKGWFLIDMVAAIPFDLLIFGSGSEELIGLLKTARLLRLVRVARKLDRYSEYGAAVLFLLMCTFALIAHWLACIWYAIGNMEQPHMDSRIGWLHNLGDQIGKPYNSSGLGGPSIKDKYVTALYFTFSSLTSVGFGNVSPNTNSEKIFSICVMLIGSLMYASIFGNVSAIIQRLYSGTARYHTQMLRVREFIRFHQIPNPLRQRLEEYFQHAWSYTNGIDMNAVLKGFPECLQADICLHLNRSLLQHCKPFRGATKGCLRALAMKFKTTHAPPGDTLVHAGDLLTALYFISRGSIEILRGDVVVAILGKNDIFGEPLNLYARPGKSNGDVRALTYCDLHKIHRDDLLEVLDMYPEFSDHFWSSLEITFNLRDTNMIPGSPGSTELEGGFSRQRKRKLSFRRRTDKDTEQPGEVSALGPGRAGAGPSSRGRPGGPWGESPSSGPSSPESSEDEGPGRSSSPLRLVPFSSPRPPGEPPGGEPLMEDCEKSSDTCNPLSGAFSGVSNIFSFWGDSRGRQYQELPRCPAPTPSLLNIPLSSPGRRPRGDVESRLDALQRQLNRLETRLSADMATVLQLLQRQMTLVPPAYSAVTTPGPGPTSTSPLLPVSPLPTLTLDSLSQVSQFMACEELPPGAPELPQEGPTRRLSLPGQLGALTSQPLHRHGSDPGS

| Compound | hERG current change (%, negative = inhibition) at 10uM |
| --- | --- |
| COc1cccc(C(=O)Nc2c3c(nn2-c2ccc([N+](=O)[O-])cc2)CS(=O)(=O)C3)c1 | -53.8% |
| COc1ccc(C(=O)NCCc2nnc3ccc(SCC(=O)NCCc4ccc(OC)c(OC)c4)nn23)cc1 | 0.371% |
| COc1ccccc1N(CC(=O)NCC1CCCO1)C(=O)CNS(=O)(=O)c1ccccc1 (centres unmarked) | -0.369% |
| O=C(C1CCC(=O)N(C2CC2)C1)N1CCN(c2ccc(Cl)cc2)CC1 (centres unmarked) | -38.1% |
| Nc1n[nH]c(N)c1N=Nc1ccccc1 | 16.7% |
| CCCn1cnc2cc(NCc3ccccc3O)ccc21 | -0.21% |
| Fc1ccc(-n2c(-c3ccc4ccccc4n3)n[nH]c2=S)cc1Cl | 31% |
| CN(C)S(=O)(=O)N1CCC(Oc2cccc(C(=O)NC3CCOC3)c2)CC1 (centres unmarked) | 2.63% |
| CCOC(=O)C1(Cc2ccccc2)CCN(Cc2ccc(COC)o2)CC1 | -19.1% |
| CCN1C(=NCC(C)C)N[C@@H](CCc2ccccc2)[C@H](C(=O)NCC(C)C)[C@H]1C | -16.2% |
| COc1ccccc1OCc1nnc(SCC(=O)NCc2ccco2)n1-c1ccccc1 | -9.19% |
| CCCCN(C)C(=O)c1ccc2c(c1)S(=O)(=O)c1ccccc1C2=O | -24.4% |
| Cc1ccc(OCCOC(=O)c2c(-c3ccccc3)noc2C)cc1 | 7.59% |
| CCOC(=O)C1=C(C)NC(C)=C(C(=O)OCC)C1C(=O)OCC(=O)N1CCc2ccccc21 | -1.82% |
| CCC(CC)NC(=O)C1CCN(S(=O)(=O)c2cccs2)CC1 | 1.92% |
| O[C@H]1c2ccccc2[C@H](Cc2cncs2)[C@@H]1Br | 0.746% |
| CC(C)n1c(N2CCN(C(=O)Nc3ccc(F)cc3F)CC2)nc2ccccc21 | -26.3% |
| CCn1c(=O)cc(SCC(=O)NCCCN2CCN(c3ccccc3F)CC2)c2ccccc21 | -62.2% |
| CCN(CC)S(=O)(=O)c1ccc(Oc2ccccc2OC)cc1 | -65.3% |
| c1ccc(-c2nc(NCCCn3ccnc3)c3ccccc3n2)cc1 | -59.3% |
| O=C(c1ccc(Cl)cc1)C1CCCN(Cc2cccc3cccnc23)C1 (centres unmarked) | -75.9% |
| COc1ccc(/C=N/NC(=O)c2ccccc2NC(=O)c2ccco2)c(OC)c1 | 15.3% |

| Compound | hERG current change (%, negative = inhibition) at 10uM |
| --- | --- |
| COc1ccc(CNC(=O)c2oc3ccc(S(=O)(=O)N4CCOCC4)cc3c2C)cc1 | 7.71% |
| O=C(c1ccc(C(F)(F)F)cc1)C1CCCN(Cc2ccncc2)C1 (centres unmarked) | -23.7% |
| CCc1ccc(S(=O)(=O)NCc2cn3ccccc3n2)s1 | -11% |
| OC(COCc1cccs1)CN1CCN(c2ccccc2Cl)CC1 (centres unmarked) | -71% |
| CCCCCCCC[n+]1cccc2c3ccccc3ccc21.[I-] | -84.3% |
| CC(NC(=O)c1ccc(CS(C)(=O)=O)cc1)c1cccc2ccccc12 (centres unmarked) | 10.1% |
| O=C(CN1CCN(S(=O)(=O)c2ccc(F)cc2)CC1)Nc1ccc(Cl)c(C(F)(F)F)c1 | 9.48% |
| CCOc1cccc(CNCCc2c(C)[nH]c3ccc(OC(F)(F)F)cc23)c1O.O=C(O)C(=O)O | -51.9% |
| CCOc1ccc(-c2cc(N)n(S(=O)(=O)c3ccc(OC)cc3)n2)cc1 | 10.7% |
| CC1CN(Cc2ccccc2)c2nc3c(c(=O)n(CC(N)=O)c(=O)n3C)n2C1 (centres unmarked) | 14.5% |
| O=C(Nc1ccccc1)OC(CN1CCCCC1)C(F)(F)F (centres unmarked) | 6.17% |
| CSc1ccc(C(=O)C2CCCN(C(=O)c3cccnc3SC)C2)cc1 (centres unmarked) | -32.4% |
| O=C(NC1CCCC1)C(c1ccncc1)N(C(=O)c1ccco1)c1ccccc1 (centres unmarked) | -5.61% |
| COCCCNc1ncnc2c1nc1n2CCCC1 | 18.6% |
| O=C(NC1CCN(C(=S)Nc2ccc(Cl)cc2)CC1)c1ccco1 | -72.8% |
| CCCNC(=O)NC(C(=O)OC)C12CC3CC(CC(C3)C1)C2 (centres unmarked) | -10.8% |
| O=C(/C=C/c1ccco1)Nc1ccc2nc3n(c(=O)c2c1)CCCC3 | -8.17% |
| O=C(NC1CCCC1)C(c1cccnc1)N(C(=O)c1csnn1)C1CC1 (centres unmarked) | 4.97% |
| COc1cc2ccccc2cc1C(=O)N(CCN(C)C)c1nc2c(C)cccc2s1.Cl | 19.2% |
| COc1ccc(C(=O)NC(=S)Nc2ccc(N3CCN(C(C)=O)CC3)cc2)cc1[N+](=O)[O-] | -2.14% |
| C(=N\N=C\c1cccs1)/c1cccs1 | -2.57% |
| CCOC(=O)N1CCC(NC(=O)C(NS(=O)(=O)c2ccc3c(c2)CCN3C(=O)CC)C(C)C)CC1 (centres unmarked) | -6.47% |
